# Measured values as given in the supplement of paper PMC12632987.
# The full ranking holds about 1,800 sequences; the median of “median log2 fold change of GCK-ALFA target abundance (FLAG IP / Myc IP barcode read proportion)” is about 0.14, and the lowest 2% start at about -0.84. Many of the other results were omitted from the sample, so the lowest values are more common in it than they were.
# T1: TRAF2, Q12933
# T1 chain: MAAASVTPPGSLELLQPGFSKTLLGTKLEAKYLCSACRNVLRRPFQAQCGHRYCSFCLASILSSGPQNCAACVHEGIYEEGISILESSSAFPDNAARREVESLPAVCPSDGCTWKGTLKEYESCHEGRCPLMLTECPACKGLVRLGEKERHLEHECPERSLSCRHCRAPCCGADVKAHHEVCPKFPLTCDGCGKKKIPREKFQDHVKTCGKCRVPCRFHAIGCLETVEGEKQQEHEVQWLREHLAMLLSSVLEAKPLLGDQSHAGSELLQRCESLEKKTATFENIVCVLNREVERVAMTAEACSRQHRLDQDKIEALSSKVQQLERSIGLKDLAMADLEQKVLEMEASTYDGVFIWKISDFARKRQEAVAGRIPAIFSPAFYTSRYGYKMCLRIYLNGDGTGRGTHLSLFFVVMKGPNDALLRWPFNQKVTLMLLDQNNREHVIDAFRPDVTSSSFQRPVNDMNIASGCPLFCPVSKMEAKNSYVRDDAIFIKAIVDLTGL
# B1: traf2_out_11_155_685 (protein)
# chain: EEKQKINNELVDKISEIADKAKAEARAIAAATAAAHPEAAAALAATLEASAGFGLSSFLGRLAATFRALGLADAAAQVEALRAQAQKEMNAAVKEAEEKL
# B2: traf2_out_11_169_804 (protein)
# chain: EEAEKNREINDFALELNDEAVARLEEAALALAREAGLDPEEVRAIFEAHKGKSLSAVAAALIRHFRERGAEAAAEAVLALYEELKEEINKKMTEKIKELE
# B3: traf2_out_18_3_1946 (protein)
# chain: SEEERKKYSEKLDEVFDDTGAEILARARALVAEDPRFQPALDAIEAIAARGPRPATMANTLIDALRALGYEEEAAAVEEYYSEKAKEASELIKKYEEAIK
# B4: traf2_out_17_178_1710 (protein)
# chain: SKAEARATISAATDRMIDLAEAAAAELLAIAEAEGDLSPEELAELRRARRLGSARTTLALMRRAIPKLKSAERVQALLDRFEAEYAALAKEIAAALEKYE
# B5: traf2_out_17_178_1731 (protein)
# chain: SREEILKKISEKADELLDTNKEAMDELRKIAEKEGVLTPELREKLDAVHRNANLYALEEVFDEVIEKTKSKEEVEKLKEETSKKMRELNKEIQALVEELE
# B6: traf2_out_6_156_2382 (protein)
# chain: DIEKILEEAKKKIEELIKKLSKAPESKKIRYINEIAGTVYRALQKLRDLGASLEELKEFTEEIKKFVEEQLEKYGLDESTKNLILSSINAVGEVALREAA
# B7: traf2_out_20_3_2262 (protein)
# chain: DELRAKAEAALAEAEALLAELAPRLPAADAARLQELLDAAKAAFATDLRDALVYLSELRRLALALAEEARAAGDAALAAALEALADAVGRAANYVYKIIE
# B8: traf2_out_20_38_2004 (protein)
# chain: SEEEEEEKRLEKIIQAANDALDAWEARFAALKAEGKSVEEIAEIAKEEIRRLLTAAGLEEEAEELVAQVDLVLDSPDAERLIARILARAAALVTQKKLQE
# B9: traf2_out_20_38_2006 (protein)
# chain: SEEEEEEKRLQKIIDAANEELDRWEKEIEELRAEGKSVEEIAEIAKKRIREMLTAAGLEEEAEELIAQVDTVLDSPDAERAIARILARAAALVTQKKLQE
# Target: T1, TRAF2, Q12933
# Assay: median log2 fold change of GCK-ALFA target abundance (FLAG IP / Myc IP barcode read proportion) (log2 ratio); each designed protein is fused to an ALFA-tag nanobody in HEK293 cells to bring the named protein to FLAG-tagged glucokinase (GCK); Myc marks an untargeted standard; higher = target protein stabilised (more abundant)
# Conditions: target protein: 3xFLAG-MCP-GCK-ALFA reporter; HEK293 landing pad (RPLP)
# Procedure: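 LABEL-seq trans screen in HEK293 landing-pad cells. Each de novo designed 100-aa effector handle, binding the indicated effector (E3 ligase, DUB or autophagy protein), is fused to a constant NbALFA target handle and induced with 2 ug/mL doxycycline. A FLAG-MCP-GCK-ALFA target and a Myc-MCP standard reporter were transfected, and after 48 h circRNA barcodes were recovered by anti-FLAG and anti-Myc IP and sequenced. The value is the median across barcodes (at least 3 per design) of log2(FLAG/Myc read-proportion ratio), with the two transfection replicates pooled. Negative values mean degradation and positive values mean stabilisation of the target.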
row,Binder,median log2 fold change
1,B1,0.177
2,B2,0.243
3,B3,0.267
4,B4,-0.136
5,B5,0.639
6,B6,0.0808
7,B7,0.219
8,B8,-1.04
9,B9,-0.29
